# Experimental data as given in the supplement of paper PMC8728848.
# The full list was thinned out, with the strongest signals kept by preference.
# B1: CALR truncated at D342 (Homo sapiens) (protein)
# chain: EPAVYFKEQFLDGDGWTSRWIESKHKSDFGKFVLSSGKFYGDEEKDKGLQTSQDARFYALSASFEPFSNKGQTLVVQFTVKHEQNIDCGGGYVKLFPNSLDQTDMHGDSEYNIMFGPDICGPGTKKVHVIFNYKGKNVLINKDIRCKDDEFTHLYTLIVRPDNTYEVKIDNSQVESGSLEDDWDFLPPKKIKDPDASKPEDWDERAKIDDPTDSKPEDWDKPEHIPDPDAKKPEDWDEEMDGEWEPPVIQNPEYKGEWKPRQIDNPDYKGTWIHPEIDNPEYSPDPSIYAYDNFGVLGLDLWQVKSGTIFDNFLITNDEAYAEEFGNETWGVTKAAEKQMKD
# Legend:
# Assay in all cases: glycan array binding signal (z-score within array); higher = stronger binding
# Conditions in all cases: glycan notation: IUPAC condensed, linker removed
# Fuc(a1-2)Gal = target: Fuc(a1-2)Gal
# Summary of the method: (§1)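 Glycan array data came from 3228 arrays in the Consortium for Functional Glycomics database, and only arrays with an available protein sequence were kept. Glycan names were put into IUPAC-condensed notation, and columns mapping to the same glycan were averaged. The binding signal is a within-array Z-score, averaged across arrays of one protein sequence run at different concentrations or buffers and across linkers. A negative Z-score can be read as non-binding.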
# [1] = target: Fuc(a1-2)Gal(b1-3)GalNAc(b1-3)Gal(a1-4)Gal(b1-4)Glc
# Summary of the method: as §1
# [2] = target: Fuc(a1-2)Gal(b1-3)[Fuc(a1-4)]GlcNAc(b1-2)Man(a1-3)[Fuc(a1-2)Gal(b1-3)[Fuc(a1-4)]GlcNAc(b1-2)Man(a1-6)]Man(b1-4)GlcNAc(b1-4)GlcNAc
# Summary of the method: as §1
# [3] = target: Fuc(a1-2)Gal(b1-4)GlcNAc(b1-2)Man
# Summary of the method: as §1
# [4] = target: Fuc(a1-2)Gal(b1-4)GlcNAc(b1-2)[Fuc(a1-2)Gal(b1-4)GlcNAc(b1-4)]Man(a1-3)[Fuc(a1-2)Gal(b1-4)GlcNAc(b1-2)Man(a1-6)]Man(b1-4)GlcNAc(b1-4)GlcNAc
# Summary of the method: as §1
# [5] = target: Fuc(a1-2)Gal(b1-4)[Fuc(a1-3)]GlcNAc(b1-2)Man(a1-6)[Fuc(a1-2)Gal(b1-4)[Fuc(a1-3)]GlcNAc(b1-2)Man(a1-3)]Man(b1-4)GlcNAc(b1-4)[Fuc(a1-6)]GlcNAc
# Summary of the method: as §1
# [6] = target: Fuc(a1-2)Gal(b1-4)[Fuc(a1-3)]GlcNAc(b1-2)[Fuc(a1-2)Gal(b1-4)[Fuc(a1-3)]GlcNAc(b1-4)]Man(a1-3)[Fuc(a1-2)Gal(b1-4)[Fuc(a1-3)]GlcNAc(b1-2)Man(a1-6)]Man(b1-4)GlcNAc(b1-4)GlcNAc
# Summary of the method: as §1
# [7] = target: Fuc(a1-2)[Gal(a1-3)]Gal(b1-4)[Fuc(a1-3)]GlcNAc
# Summary of the method: as §1
# [8] = target: Gal(a1-3)Gal(b1-3)GlcNAc(b1-2)Man(a1-3)[Gal(a1-3)Gal(b1-3)GlcNAc(b1-2)Man(a1-6)]Man(b1-4)GlcNAc(b1-4)GlcNAc
# Summary of the method: as §1
# [9] = target: Gal(a1-3)Gal(b1-4)[Fuc(a1-3)]GlcNAc(b1-2)Man(a1-3)[Gal(a1-3)Gal(b1-4)[Fuc(a1-3)]GlcNAc(b1-2)Man(a1-6)]Man(b1-4)GlcNAc(b1-4)GlcNAc
# Summary of the method: as §1
# [10] = target: Gal(a1-4)Gal(b1-4)GlcNAc(b1-2)Man(a1-3)[Gal(a1-4)Gal(b1-4)GlcNAc(b1-2)Man(a1-6)]Man(b1-4)GlcNAc(b1-4)GlcNAc
# Summary of the method: as §1
# Gal(a1-4)GlcNAc = target: Gal(a1-4)GlcNAc
# Summary of the method: as §1
# [11] = target: Gal(b1-3)GlcNAc(b1-2)Man(a1-3)[Gal(b1-3)GlcNAc(b1-2)Man(a1-6)]Man(b1-4)GlcNAc(b1-4)GlcNAc
# Summary of the method: as §1
# [12] = target: Gal(b1-3)GlcNAc(b1-2)Man(a1-3)[GlcNAc(b1-4)][Gal(b1-3)GlcNAc(b1-2)Man(a1-6)]Man(b1-4)GlcNAc(b1-4)GlcNAc
# Summary of the method: as §1
# [13] = target: Gal(b1-3)GlcNAc(b1-2)[Gal(b1-3)GlcNAc(b1-6)]Man(a1-6)[Gal(b1-3)GlcNAc(b1-2)Man(a1-3)]Man(b1-4)GlcNAc(b1-4)GlcNAc
# Summary of the method: as §1
# [14] = target: Gal(b1-3)GlcNAc(b1-3)Gal(b1-4)Glc
# Summary of the method: as §1
# [15] = target: Gal(b1-3)GlcNAc(b1-3)GalNAc
# Summary of the method: as §1
# [16] = target: Gal(b1-3)[Fuc(a1-4)]GlcNAc(b1-2)Man(a1-3)[Gal(b1-3)[Fuc(a1-4)]GlcNAc(b1-2)Man(a1-6)]Man(b1-4)GlcNAc(b1-4)[Fuc(a1-6)]GlcNAc
# Summary of the method: as §1
# [17] = target: Gal(b1-3)[Fuc(a1-4)]GlcNAc(b1-3)Gal(b1-4)[Fuc(a1-3)]GlcNAc
# Summary of the method: as §1
# [18] = target: Gal(b1-3)[Fuc(a1-4)]GlcNAc(b1-6)GalNAc
# Summary of the method: as §1
# [19] = target: Gal(b1-3)[Neu5Ac(a2-6)]GalNAc
# Summary of the method: as §1
# [20] = target: Gal(b1-3)[Neu5Ac(b2-6)]GalNAc
# Summary of the method: as §1
# Gal(b1-4)Glc = target: Gal(b1-4)Glc
# Summary of the method: as §1
# [21] = target: Gal(b1-4)GlcNAc(b1-3)Gal(b1-3)GlcNAc
# Summary of the method: as §1
# Gal(b1-6)Gal = target: Gal(b1-6)Gal
# Summary of the method: as §1
# Gal3S6S(b1-4)GlcNAc = target: Gal3S6S(b1-4)GlcNAc
# Summary of the method: as §1
# Gal6S(b1-4)GlcNAc = target: Gal6S(b1-4)GlcNAc
# Summary of the method: as §1
# [22] = target: GalNAc(b1-3)Gal(a1-6)Gal(b1-4)Glc
# Summary of the method: as §1
# GalNAc3S(b1-4)GlcNAc = target: GalNAc3S(b1-4)GlcNAc
# Summary of the method: as §1
# Glc(a1-4)Glc = target: Glc(a1-4)Glc
# Summary of the method: as §1
# GlcA(b1-6)Gal = target: GlcA(b1-6)Gal
# Summary of the method: as §1
# [23] = target: GlcNAc(a1-3)Gal(b1-4)GlcNAc
# Summary of the method: as §1
# [24] = target: GlcNAc(a1-4)Gal(b1-4)GlcNAc(b1-3)Gal(b1-4)[Fuc(a1-3)]GlcNAc(b1-3)Gal(b1-4)[Fuc(a1-3)]GlcNAc
# Summary of the method: as §1
# [25] = target: GlcNAc(b1-2)Gal(b1-3)GalNAc
# Summary of the method: as §1
# [26] = target: GlcNAc(b1-2)[GlcNAc(b1-6)]Man(a1-6)[GlcNAc(b1-2)Man(a1-3)][GlcNAc(b1-4)]Man(b1-4)GlcNAc(b1-4)GlcNAc
# Summary of the method: as §1
# [27] = target: Man(a1-2)Man(a1-2)Man(a1-3)Man
# Summary of the method: as §1
# [28] = target: Man(a1-2)Man(a1-6)[Man(a1-3)]Man(a1-6)[Man(a1-2)Man(a1-2)Man(a1-3)]Man
# Summary of the method: as §1
# [29] = target: Man(a1-3)[Man(a1-6)]Man(a1-6)[Man(a1-3)]Man
# Summary of the method: as §1
# Man(a1-6)Man = target: Man(a1-6)Man
# Summary of the method: as §1
# [30] = target: Neu5Ac(a2-6)Gal(b1-4)GlcNAc(b1-2)Man(a1-3)[GlcNAc(b1-2)Man(a1-6)]Man(b1-4)GlcNAc(b1-4)GlcNAc
# Summary of the method: as §1
# [31] = target: Neu5Ac(a2-6)Gal(b1-4)GlcNAc(b1-2)Man(a1-6)[Gal(b1-4)GlcNAc(b1-2)Man(a1-3)]Man(b1-4)GlcNAc(b1-4)GlcNAc
# Summary of the method: as §1
# [32] = target: Neu5Ac(a2-6)Gal(b1-4)GlcNAc(b1-2)Man(a1-6)[GlcNAc(b1-2)Man(a1-3)]Man(b1-4)GlcNAc(b1-4)GlcNAc
# Summary of the method: as §1
# [33] = target: Neu5Ac(a2-6)Gal(b1-4)GlcNAc(b1-3)Gal(b1-4)[Fuc(a1-3)]GlcNAc(b1-3)Gal(b1-4)[Fuc(a1-3)]GlcNAc
# Summary of the method: as §1
# Neu5Ac(a2-6)GalNAc = target: Neu5Ac(a2-6)GalNAc
# Summary of the method: as §1
# [34] = target: Neu5Ac(a2-6)GlcNAc(b1-4)GlcNAc(b1-4)GlcNAc
# Summary of the method: as §1
# [35] = target: Neu5Ac(a2-8)Neu5Ac(a2-8)Neu5Ac(a2-3)[GalNAc(b1-4)]Gal(b1-4)Glc
# Summary of the method: as §1
binder,measurement,setting,value
B1,glycan array binding signal (z-score),Fuc(a1-2)Gal,-0.171
same,glycan array binding signal (z-score),[1],-0.373
same,glycan array binding signal (z-score),[2],3.18
same,glycan array binding signal (z-score),[3],-1.98
same,glycan array binding signal (z-score),[4],2.76
same,glycan array binding signal (z-score),[5],1.04
same,glycan array binding signal (z-score),[6],2.8
same,glycan array binding signal (z-score),[7],-0.484
same,glycan array binding signal (z-score),[8],0.21
same,glycan array binding signal (z-score),[9],2.73
same,glycan array binding signal (z-score),[10],0.225
same,glycan array binding signal (z-score),Gal(a1-4)GlcNAc,4.99
same,glycan array binding signal (z-score),[11],-0.863
same,glycan array binding signal (z-score),[12],-0.281
same,glycan array binding signal (z-score),[13],3.33
same,glycan array binding signal (z-score),[14],-0.183
same,glycan array binding signal (z-score),[15],-0.05
same,glycan array binding signal (z-score),[16],1.24
same,glycan array binding signal (z-score),[17],4.2
same,glycan array binding signal (z-score),[18],0.999
same,glycan array binding signal (z-score),[19],-0.241
same,glycan array binding signal (z-score),[20],0.075
same,glycan array binding signal (z-score),Gal(b1-4)Glc,-0.137
same,glycan array binding signal (z-score),[21],0.662
same,glycan array binding signal (z-score),Gal(b1-6)Gal,0.132
same,glycan array binding signal (z-score),Gal3S6S(b1-4)GlcNAc,0.029
same,glycan array binding signal (z-score),Gal6S(b1-4)GlcNAc,-1.33
same,glycan array binding signal (z-score),[22],-0.627
same,glycan array binding signal (z-score),GalNAc3S(b1-4)GlcNAc,1.07
same,glycan array binding signal (z-score),Glc(a1-4)Glc,-0.124
same,glycan array binding signal (z-score),GlcA(b1-6)Gal,1.96
same,glycan array binding signal (z-score),[23],-0.73
same,glycan array binding signal (z-score),[24],2.68
same,glycan array binding signal (z-score),[25],-0.975
same,glycan array binding signal (z-score),[26],-0.104
same,glycan array binding signal (z-score),[27],-0.176
same,glycan array binding signal (z-score),[28],3.6
same,glycan array binding signal (z-score),[29],-0.102
same,glycan array binding signal (z-score),Man(a1-6)Man,0.051
same,glycan array binding signal (z-score),[30],-0.321
same,glycan array binding signal (z-score),[31],3.22
same,glycan array binding signal (z-score),[32],-1.48
same,glycan array binding signal (z-score),[33],0.139
same,glycan array binding signal (z-score),Neu5Ac(a2-6)GalNAc,-0.893
same,glycan array binding signal (z-score),[34],0.867
same,glycan array binding signal (z-score),[35],-0.341
